A selection: hits, their analogues and other compounds. The true share with any hit is near 2.3%.
CHT block = human CHT choline transport inhibition; Q9GZV3; CHT-expressing cells, membrane potential dye, choline response; stronger effect = lower value; B-score at 10 µM; 0.86% of 310,000 active;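 active = B-score over 3 SD under the library average, and starting fluorescence ratio not unusually high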;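 also: choline stimulus applied at its EC90 after an EC20 pre-addition; B-score computed on integrated fluorescence ratio after choline addition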
Target sequence (Q9GZV3 whole entry, looked up): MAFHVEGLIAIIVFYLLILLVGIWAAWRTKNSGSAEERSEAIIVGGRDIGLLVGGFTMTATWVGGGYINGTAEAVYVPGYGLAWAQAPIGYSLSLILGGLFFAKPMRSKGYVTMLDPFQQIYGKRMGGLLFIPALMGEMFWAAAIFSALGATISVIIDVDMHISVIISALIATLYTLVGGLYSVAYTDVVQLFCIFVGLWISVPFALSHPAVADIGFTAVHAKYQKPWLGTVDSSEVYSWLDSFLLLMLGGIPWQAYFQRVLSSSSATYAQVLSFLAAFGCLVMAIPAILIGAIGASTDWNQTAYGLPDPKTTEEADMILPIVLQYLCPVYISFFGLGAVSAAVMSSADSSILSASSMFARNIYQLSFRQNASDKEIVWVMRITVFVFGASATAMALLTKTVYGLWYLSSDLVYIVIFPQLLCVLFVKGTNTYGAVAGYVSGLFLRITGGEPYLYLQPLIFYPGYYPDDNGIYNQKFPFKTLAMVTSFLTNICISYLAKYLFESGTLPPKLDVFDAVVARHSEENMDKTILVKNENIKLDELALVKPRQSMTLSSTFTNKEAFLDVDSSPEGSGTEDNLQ
ANO1 block = mouse TMEM16A channel inhibition, primary screen | HEK293 TMEM16A/YFP iodide influx fluorescence, ionomycin | AID 588511 | normalized B-score (activity score, 25-100; higher = stronger inhibition) at 10 µM | Q8BHY3 | 1.2% of 310,000 active;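 active = ratio plate-corrected score three or more library SD toward inhibition, starting fluorescence score within five deviations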;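 also: score derived from kinetic fluorescence span divided by baseline fluorescence per well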
CHT allo act = allosteric activators of human choline transporter CHT | B-score at 10 µM | CHT-expressing cells, membrane potential dye, choline EC20; stronger effect = higher value; LV-AA mutant CHT in HEK293 cells | 0.49% of 310,000 active | Q9GZV3;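 active = initial fluorescence not abnormally high and integrated response B-score, plate-corrected, over 3 SD above library mean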
ANO1 activ = activators or potentiators of mouse TMEM16A chloride channel. AID 623877. B-score at 10 µM. 0.3% of 340,000 active. Q8BHY3. HEK293 TMEM16A/YFP-H148Q/I152L, iodide quench fluorescence; stronger effect = lower value;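 active = fluorescence-ratio B-score plate-corrected deviation score at least 3 library SD below zero, with starting fluorescence score within 5 deviations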;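 also: channel opened by trigger with iodide after compound preincubation; score built on the fluorescence ratio of max minus min over baseline; more negative score means more quench and so TMEM16A activation or potentiation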
* = called active by the depositor; i = inactive; · = no result shown.

SMILES | CHT block | ANO1 block | CHT allo act | ANO1 activ
CC(C)(C)c1cc(C2COC(=O)COCCOCC(=O)OCCOCCO2)cc(C(C)(C)C)c1O (configuration not stated) | · | · | · | i
COc1ccc(CC(=O)NC(c2ccccc2)c2ccc(C)cc2)c(OC)c1 (configuration not stated) | i | i | i | i
CC1CCN(S(=O)(=O)c2cccc(-c3cn4cc(Cl)ccc4n3)c2)CC1 | i | i | i | i
Cc1nc2ccc(N=NC3=C(O)CC(C)(C)CC3=O)cc2s1 | i | i | i | i
CC1=NN(C(=O)CSCc2ccccc2)C(O)(c2ccc(F)cc2)C1 (configuration not stated) | i | i | i | i
N#CCCCSc1nnc(CSc2nc3ccccc3s2)n1-c1ccccc1 | i | i | i | i
COc1ccccc1OC(C)c1nnc(SCC(=O)Nc2c(C)n(C)n(-c3ccccc3)c2=O)n1-c1ccccc1 (configuration not stated) | i | i | i | i
COc1ccc(CCC(=O)OCC(=O)c2c(N)n(CC(C)C)c(=O)n(C)c2=O)cc1 | i | i | i | -5.43*
CC(NCc1ccc(OCc2ccc(Cl)cc2)cc1)C(O)c1ccccc1 (configuration not stated) | i | i | i | i
CCOC(=O)c1c(C)n(C)c2ccc(O)c(CN3CCCCC3)c12 | -13.3* | i | i | i
Cc1ccc2c(c1)N(S(=O)(=O)c1ccc(CN3C(=O)c4cccnc4C3=O)cc1)CCO2 | i | i | i | -22.9*
COC(=O)c1cc(-c2cccc(OC)c2)c2c(=O)[nH]c(=O)n(C)c2n1 | i | i | i | i
CCOC(=O)C1CCN(S(=O)(=O)c2cccc(-c3cn4cc(Cl)ccc4n3)c2)CC1 | i | i | i | -21.1*
CC(=O)c1ccc(N2CCN(S(=O)(=O)c3ccc4c(c3)CC(C)N4C(=O)C3CC3)CC2)cc1 (configuration not stated) | i | i | i | i
Cc1ccccc1C(=O)NNC(=O)CCCCC(=O)NNC(=O)c1ccccc1C | i | i | i | i
CCc1nc(SCc2nc3ccccc3[nH]2)c2oc3ccccc3c2n1 | i | 25* | i | i
O=S(=O)(c1ccc(F)cc1)N1CCN(CC2CC3C=CC2C3)CC1 (configuration not stated) | i | i | i | i
S=C(NNc1ccnc2cc(Cl)ccc12)Nc1ccccc1Cl | i | 25* | i | i
Cc1ccccc1-n1c(SCc2c(C)noc2C)nnc1-c1cccnc1 | i | i | i | -5.22*
Cc1cc(C)cc(N(CCC#N)C(=O)COC(=O)c2nc3nc(C)cc(C)n3n2)c1 | i | i | i | i
COc1ccc(Nc2nc(CC(C)=O)ns2)cc1 | i | i | i | -15.9*
Cc1ccc(-c2nc3c(c(=O)[nH]c(=O)n3CC(C)C)n2CC(C)C)cc1[N+](=O)[O-] | i | i | i | -4.57*
O=[N+]([O-])c1cc(C(F)(F)F)ccc1NCCNC(=S)Nc1ccc(Cl)cc1 | i | 100* | i | i
O=C(NCc1ccccc1)c1ccc(C2SCC(=O)N2Cc2ccccc2)cc1 (configuration not stated) | i | i | i | i
CCN(CC)C(=O)c1nc[nH]c1C(=O)N1CCc2ccccc2C1 | · | · | · | i
SMILES | CHT block | ANO1 block | CHT allo act | ANO1 activ
Cc1cc(NC(=O)c2ccc(C#N)cc2)n(-c2ccccn2)n1 | i | i | i | -30.4*
O=C1NC(=Nc2ccccc2Cl)S/C1=C\c1cccc([N+](=O)[O-])c1 | i | 25* | i | i
COc1ccc(S(=O)(=O)Nc2ccc(F)c(F)c2)cc1Cl | -6.44* | i | i | i
CC(=O)Oc1cc2c(C(=O)NCc3ccncc3)c(C)oc2c2ccccc12 | i | i | i | -20.9*
CCOc1ccc(NC(=O)/C(C#N)=C\c2ccc(N3CCCC3)c(C)c2)cc1 | · | · | · | i
COC(=O)c1cc(C(=O)OC)cc(N2C(=O)CC(Sc3nc(C)cc(C)n3)C2=O)c1 (configuration not stated) | i | i | i | -18.4*
COc1ccc(S(=O)(=O)N(Cc2cccs2)C2CCCC2)cc1 | i | 100* | i | i
CN1CCc2c(OCc3ccc(F)cc3)cccc2C1=O | i | i | i | i
C=C1c2ccccc2O[C@H](C(=O)OCC)[C@H]1OC | · | · | · | i
CCCCCCOC1(c2ccccc2)OC(=O)c2ccccc21 (configuration not stated) | i | 25* | i | i
Cn1nc(N2CCN(S(=O)(=O)c3ccccc3)CC2)c(=O)n(C)c1=O | · | · | · | -29.5*
COc1ccc2[nH]c(=O)c(CN(C3CCCCC3)C(c3nnnn3Cc3ccco3)C(C)C)cc2c1 (configuration not stated) | i | 100* | i | i
NC(=O)C1(NC2CCCCC2)CCN(Cc2ccccc2)CC1 | · | · | · | i
CCOC(=O)C1=C(COC(=O)/C=C/c2cccc(OC)c2OC)NC(=O)NC1C (configuration not stated) | i | i | i | i
COc1ccc(C(=O)c2cc([N+](=O)[O-])ccc2N2CCCC2)cc1 | i | i | i | i
COc1cc(OC)cc(C(=O)NCC(=O)NCc2ccccn2)c1 | · | · | · | i
Cc1ccc(OCC(=O)N(Cc2cccc(Cl)c2)C2CCS(=O)(=O)C2)cc1C (configuration not stated) | i | i | i | -40.1*
O=C1CC(N2CCCN(C3CC(=O)N(c4ccc(F)cc4)C3=O)CC2)C(=O)N1c1ccc(F)cc1 (configuration not stated) | i | i | i | -8.57*
CCCCC1=CC2=CC(=O)C(C)(OC(=O)CC)C(=O)C2=CN1C(CO)CO (configuration not stated) | i | i | i | -5.81*
CC(CC(=O)Nc1ccc(Cl)c([N+](=O)[O-])c1)c1ccccc1 (configuration not stated) | i | 100* | i | i
Cc1cc(C)nc(NC(=O)c2cc([N+](=O)[O-])cc([N+](=O)[O-])c2)n1 | i | i | 7.22* | i
CC(C)C[C@@]12C(=O)N(c3cccc(Br)c3)C(=O)N1[C@H](c1ccc(F)cc1)[C@@H]1C(=O)N(C3CCCCC3)C(=O)[C@@H]12 | i | i | i | -7.61*
COc1ccc(SCC(=O)c2cc(C)c(OC(=S)N(C)C)c(C)c2)cc1 | i | 25* | i | i
Cc1ccc(S(=O)(=O)N(CC(=O)NCc2ccncc2)Cc2ccc(F)cc2)cc1 | i | i | i | i
CCCC(=O)N1CCN(c2nc(CC(C)C)c3c(c2C#N)CCC3)CC1 | i | i | 7* | i
Cc1ccc(S(=O)(=O)c2c(N)n(CCC(C)C)c3nc4ccccc4nc23)cc1 | i | i | i | i
COc1cccc(CN2CCNC(=O)C2CC(=O)N(Cc2cnn(C)c2)C(C)C)c1 (configuration not stated) | i | i | i | -7.55*
O=C1[C@H]2[C@@H](c3ccc(F)cc3)N3C(=O)N(c4cccc(Br)c4)C(=O)[C@@]3(Cc3ccccc3)[C@H]2C(=O)N1C1CCCCC1 | i | i | i | i
O=[N+]([O-])c1ccc(NC(=S)NCCc2ccccc2)cc1 | i | 100* | i | i
